# Data from PubChem BioAssay AID1211 (NMMLSC, 2008).
# Molecular target: Estrogen receptor (Homo sapiens) (UniProt P03372)
# Assay: ERalpha ligand binders by competition, primary screen, cell-based, Cos7 ERalpha-GFP, flow cytometry (AID 1211);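 also: 0% = DMSO vehicle wells and 100% = no E2-Alexa633 signal left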
# Conditions: fluorescent ligand competition, binding inhibition, at 0.1 µM, stronger effect = higher value
# Estrogen receptor (Homo sapiens), sequence (P03372 whole entry, looked up): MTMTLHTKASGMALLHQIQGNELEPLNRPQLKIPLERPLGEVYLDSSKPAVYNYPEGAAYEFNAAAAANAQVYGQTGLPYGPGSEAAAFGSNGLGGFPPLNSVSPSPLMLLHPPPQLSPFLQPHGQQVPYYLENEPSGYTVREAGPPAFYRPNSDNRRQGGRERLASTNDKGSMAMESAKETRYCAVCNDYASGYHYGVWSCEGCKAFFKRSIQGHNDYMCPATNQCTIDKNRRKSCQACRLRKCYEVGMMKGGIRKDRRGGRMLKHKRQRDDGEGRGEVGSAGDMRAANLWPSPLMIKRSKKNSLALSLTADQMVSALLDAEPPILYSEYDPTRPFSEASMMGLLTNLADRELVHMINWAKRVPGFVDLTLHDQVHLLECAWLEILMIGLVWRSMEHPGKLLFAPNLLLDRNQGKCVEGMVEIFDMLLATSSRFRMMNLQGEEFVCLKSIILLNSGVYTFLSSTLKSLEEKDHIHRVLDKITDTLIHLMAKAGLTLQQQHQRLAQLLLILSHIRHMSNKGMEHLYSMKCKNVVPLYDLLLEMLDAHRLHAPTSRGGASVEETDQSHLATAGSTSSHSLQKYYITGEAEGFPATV
row,SMILES,inhibition of ligand binding
1,CC(=O)OC1CC(C)(C)N(OC(=O)c2ccc(N)cc2)C(C)(C)C1,7%
2,Cc1ccc(N=Cc2c(O)n(-c3ccc4c(c3)OCO4)c(=O)c3ccccc23)cc1,19%
3,COc1cc(OC)cc(C(=O)NC2CCN(C(=O)N3c4ccccc4Sc4ccccc43)CC2)c1,22%
4,Oc1ccc(-c2nc(-c3ccc(O)c(O)c3)cs2)cc1,39%
5,O=C(Cc1cccs1)Nc1nnc(Cc2ccccc2)s1,31%
6,O=C(Cc1cccs1)Nc1ccc(S(=O)(=O)Nc2ncccn2)cc1,87%
7,O=C(c1cc2sccc2n1Cc1ccccc1)N1CCc2ccccc21,20%
8,CC(C)(C)c1nnc2sc(SC/C(O)=C(\C#N)c3nc4ccccc4[nH]3)nn2c1=O,8%
9,Cc1c2cc(O)c(=O)cc-2oc2cc(O)c(O)cc12,51%
10,CN1C(=O)CSc2ccc(NC(=O)N3CCC(N4CCCCC4)CC3)cc21,1%
11,Oc1cccc(-c2nc3ccc4ccccc4c3c3c2CCC3)c1,21%
12,O=C(c1cccs1)N1N=C(c2ccc(O)cc2)CC1c1ccccc1 (centres undefined),17%
13,Cc1occc1C(=O)NCc1cccc(CNC(=O)c2ccoc2C)c1,26%
14,COc1ccccc1N1CCN(C(=O)c2cc3c(s2)CCC3)CC1,55%
15,Nc1ccc(-c2cc(-c3ccc(N)cc3)nc(-c3ccccc3)n2)cc1,12%
16,CC1(C)Cc2c(sc3c4nnnn4c4nnnn4c23)CO1,21%
17,COc1ccc(Cl)cc1NC(=O)c1ocnc1C,3%
18,COc1ccc2nc3oc(C(=O)N4CCN(c5cccc(C(F)(F)F)c5)CC4)cc3cc2c1,19%
19,CCSc1nnc(NC(=O)C2Cc3ccccc3CN2C(=O)c2ccco2)s1 (centres undefined),44%
20,O=C(OCC(=O)N1CCN(C(=O)c2ccco2)CC1)c1cc(-c2ccco2)nc2ccccc12,77%

row,SMILES,inhibition of ligand binding
1,CC(Cc1ccc(O)c(O)c1)C(C)Cc1ccc(O)c(O)c1 (centres undefined),3%
2,CCOC(=O)C1CCCN(C(=O)c2ccc(CS(=O)(=O)c3ccc(C)cc3)o2)C1 (centres undefined),6%
3,COCCNC(=O)c1c(N)n(/N=C/c2cccs2)c2nc3ccccc3nc12,6%
4,CCC1(C)NC(=O)N(CC(=O)Nc2sc3c(c2C(N)=O)CCC3)C1=O (centres undefined),16%
5,Cc1ccc2occ(C3NC(C(=O)O)CS3)c(=O)c2c1 (centres undefined),27%
6,O=c1cc(CSc2nnc(-c3cccs3)n2Cc2ccccc2)nc2sc3ccccc3n12,28%
7,Cc1cc(C)nc(NC(=O)CSc2nn(C)c(=S)s2)n1,34%
8,C/C=C/COC(=O)c1[nH]c2c(c1C)C(=O)CC(c1ccco1)C2 (centres undefined),27%
9,Cc1ccc(/C=c2\sc3nc(-c4ccco4)nn3c2=O)o1,26%
10,Cc1ccc(C)n1-c1sccc1C(=O)O,36%
11,COc1cccc2c1NC(C(=O)O)C1CC=CC21 (centres undefined),9%
12,Cc1ccc(N=Cc2ccc(O)cc2O)cc1F,2%
13,COc1ccc(OC)c(NC(=O)c2cc(-c3ccc(C)cc3O)n[nH]2)c1,5%
14,CCn1c(SCC(=O)Nc2ccc3c(c2)oc2ccccc23)nnc1-c1ccc(N)cc1,10%
15,Nc1ccc2nc(CN3CCOCC3)[nH]c2c1,41%
16,O=C(Nc1ccc2c(c1)nc1n2CCSC1)c1ccco1,42%
17,COc1ccc(-c2nc(C(N)=O)c3[nH]c(=O)n(-c4cccc(Cl)c4)c3n2)cc1OC,6%
18,O=C(O)c1ccc(NS(=O)(=O)c2ccc3c(c2)C2C=CCC2C(c2ccccc2F)N3)cc1 (centres undefined),5%
19,Cc1cc(=O)oc2c(CN3CCC(C)CC3)c(O)c(Cl)cc12,6%
